Test results published in PubChem BioAssay AID588800 (Johns Hopkins Ion Channel Center, 2011).

Each molecule was assayed against Potassium voltage-gated channel subfamily KQT member 2 (Rattus norvegicus) (UniProt O88943) (assay: rat KCNQ2 channel inhibition, SAR follow-up, selectivity assay for KCNK9 inhibitor project, cell-based, FluxOR thallium flux, CRC set 2 (AID 588800)). Conditions: KCNQ2-expressing cells; series mostly up to 30 µM; thallium flux ratio, lower = inhibition: at the top concentration;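 active means peak inhibition of the KCNQ2 potassium channel above 30% at some tested dose, plus a fitted dose response curve; inactive means no inhibition at any dose, or no curve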.
Potassium voltage-gated channel subfamily KQT member 2 (Rattus norvegicus), sequence (O88943 whole entry, looked up): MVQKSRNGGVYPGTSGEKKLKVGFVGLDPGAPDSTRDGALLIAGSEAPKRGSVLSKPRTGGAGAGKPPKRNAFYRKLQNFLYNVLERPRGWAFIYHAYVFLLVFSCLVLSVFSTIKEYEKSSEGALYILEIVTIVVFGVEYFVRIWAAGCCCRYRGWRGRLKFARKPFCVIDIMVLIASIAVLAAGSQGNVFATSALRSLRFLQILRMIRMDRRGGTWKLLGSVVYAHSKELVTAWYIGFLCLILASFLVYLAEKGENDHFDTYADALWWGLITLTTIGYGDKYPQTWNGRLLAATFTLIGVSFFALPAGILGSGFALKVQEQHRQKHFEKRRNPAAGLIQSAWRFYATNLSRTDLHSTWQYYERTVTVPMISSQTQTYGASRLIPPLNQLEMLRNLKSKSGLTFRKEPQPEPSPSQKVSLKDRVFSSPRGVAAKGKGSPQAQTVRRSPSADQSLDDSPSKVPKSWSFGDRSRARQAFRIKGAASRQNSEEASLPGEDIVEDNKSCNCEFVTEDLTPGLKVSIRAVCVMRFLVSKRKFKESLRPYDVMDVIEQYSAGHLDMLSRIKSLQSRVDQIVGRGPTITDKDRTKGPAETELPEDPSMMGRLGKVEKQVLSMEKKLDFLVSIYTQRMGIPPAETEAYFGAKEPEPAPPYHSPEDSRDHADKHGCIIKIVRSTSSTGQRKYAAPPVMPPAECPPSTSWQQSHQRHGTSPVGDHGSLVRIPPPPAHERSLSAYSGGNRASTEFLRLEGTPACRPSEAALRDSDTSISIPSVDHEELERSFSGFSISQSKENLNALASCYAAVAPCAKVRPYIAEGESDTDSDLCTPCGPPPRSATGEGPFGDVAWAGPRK

Thallium flux ratio, lower = inhibition, inactive:
Cc1cccc(C(=O)Nc2cccc(NC(=O)C3CCCCC3)c2)c1 0.167, Cc1cccc(C(=O)Nc2cccc(NC(=O)c3cccs3)c2)c1 0.169, CCOc1ccccc1NC(=O)c1cccc(NC(=O)C2CCCO2)c1 (stereo not drawn) 0.195, COc1ccccc1C(=O)Nc1cccc(NC(=O)c2ccccc2OC(F)(F)F)c1 0.183, COc1cccc(-c2n[nH]c(=S)n2C(C)C2CC3CCC2C3)c1 (stereo not drawn) 0.176, O=C(Nc1cccc(NC(=O)c2cccc(Cl)c2)c1)c1ccccc1 0.143, O=C(Nc1cccc(NC(=O)c2ccccc2)c1)c1ccccc1 0.154, CCOc1ccccc1NC(=O)c1cccc(NC(=O)C2CC2)c1 0.189, CCOc1ccccc1NC(=O)c1cccc(NC(=O)c2cccc(C)c2)c1 0.176, CC(C1CC2CCC1C2)n1c(-c2ccoc2)n[nH]c1=S (stereo not drawn) 0.147, CCOc1ccccc1C(=O)Nc1cccc(NC(=O)c2cccc(C)c2)c1 0.16, CCOc1ccccc1NC(=O)c1cccc(NC(=O)C2CCCCC2)c1 0.19, Cc1cccc(C(=O)Nc2cccc(NC(=O)c3ccccc3OC(F)(F)F)c2)c1 0.178, Cc1ccc(-c2n[nH]c(=S)n2C(C)C2CC3CCC2C3)cc1 (stereo not drawn) 0.174, O=C(Nc1cccc(NC(=O)c2ccco2)c1)c1ccccc1 0.214, Cc1cccc(C(=O)Nc2cccc(NC(=O)c3ccc(C(C)(C)C)cc3)c2)c1 0.244, COc1ccc(C(=O)Nc2cccc(NC(=O)c3ccccc3)c2)cc1 0.15, CCOc1ccccc1NC(=O)c1cccc(NC(=O)c2ccccc2)c1 0.183
